Results on 40 compounds are retold here after PubChem BioAssay AID1650 (Southern Research Specialized Biocontainment Screening …, 2009).

SMILES strings stand for the structures. Potency and affinity values are given separately. Active and inactive are the calls of the source. A call without a number means that no potency is given here. No rule for the calls is given here.

This assay in a line: host cell cytotoxicity of antiviral hits, dose response, cytotoxicity control for West Nile virus antiviral project, secondary assay (AID 1650). The note with it: Mammalian host cell viability, cytotoxicity counter-screen; series mostly up to 10 µM. (A counterscreen serves to expose hits that act by an unwanted route or on another target.)
As for `CN1CCN(C(=O)CCN2C(=O)/C(=C/c3cccc(Br)c3)SC2=S)CC1`, the call was inactive. For `COC(=O)c1ccc(NC(=O)CC2C(=O)N(C)C(=S)N2Cc2ccc(S(N)(=O)=O)cc2)cc1` (stereo not given), the call was inactive. Consider `O=[N+]([O-])c1cc(-c2nnc(Nc3ccc(O)cc3)c3ccccc23)ccc1N1CCOCC1`, for which the outcome was inactive. For `O=C(CSc1nc2ccccc2c(=O)n1-c1ccc(F)cc1F)Nc1ccc2c(c1)CCC2`, the outcome was inactive. Under `CC(=O)OCCCNc1cc(Sc2ccc(C)cc2)c2nonc2c1[N+](=O)[O-]` stands “inactive”; under `CC(C)n1cc(/C=C2/SC(=O)N(CC(=O)Nc3ccc4c(c3)OCO4)C2=O)c2ccccc21`, “inactive”; under `Cn1cnc([N+](=O)[O-])c1Oc1cccc2ccccc12`, “inactive”.

On to `COc1cc2cc(CN(CCc3ccccc3C)C(=S)NCCCN(C)C)c(=O)[nH]c2cc1OC`, for which the compound was called inactive. Under `O=c1c(O[C@@H]2O[C@H](CO)[C@@H](O)[C@H](O)[C@H]2O)c(-c2ccc(O)c(O)c2)oc2cc(O)cc(O)c12` stands “inactive”. Under `COCCN1CCCC(CNCc2cn(C)nc2-c2ccc(Oc3ccccc3)cc2)C1` (stereo not given) stands “inactive”.

With `O=C(CSc1nc2ccccc2c(=O)n1-c1ccc(F)cc1)Nc1ccc2c(c1)CCC2`, the compound was called inactive. Under `CCN1CCN(c2cc(C)c3cc(NC(=S)N4CCCC(C)C4)ccc3n2)CC1` (stereo not given) stands “inactive”; under `CN1CCCC1CCNc1ccc2c(=O)c3ccccc3oc2c1` (stereo not given), “inactive”; under `CC1=CC(C)(C)N2C(=O)C3(NCCc4c3[nH]c3ccccc43)c3cc(C)cc1c32` (stereo not given), “inactive”. The result for `N#Cc1c(N)nc2c3c(sc(=N)c2c1N)NC(=O)CC3c1ccccc1Cl` (stereo not given) reads “inactive”; that for `Cc1cccc(C)c1Nc1nc2ccccc2o1`, “inactive”; that for `CCN(CC)S(=O)(=O)c1cc(C(=O)Nc2cc(Cl)ccc2N2CCN(C)CC2)ccc1Cl`, “inactive”. The result for `Cc1cc2nc(Sc3c([N+](=O)[O-])nc(C)n3Cc3ccccc3)[nH]c2cc1C` reads “inactive”; that for `CN1CCN(c2nc(Nc3ccc(F)cc3)nc(Nc3ccc(F)cc3)n2)CC1`, “inactive”. With `c1ccc(-c2ccc(-c3[nH]ncc3CN3CCC(N4CCSCC4)CC3)cc2)cc1`, the compound was classed as inactive. For the compound `CCN(CC)CCC(c1cc(OC)c(OC)c(OC)c1)c1c(OC)cc(OC)c2c(-c3ccccc3)cc(=O)oc12` (stereo not given), the result was inactive. Under `CN(C)CCNS(=O)(=O)c1ccc(N2CCN(c3ccc(F)cc3)CC2)c([N+](=O)[O-])c1` stands “inactive”; under `O=C(c1cccc(S(=O)(=O)N2CCOCC2)c1)N1CCOCC1`, “inactive”. Regarding `CN(C)CCNC(=O)c1cc2sc3ccccc3c2s1`, the compound was classed as inactive.

As for `CCN1C/C(=C/c2ccc(N3CCOCC3)cc2)C(=O)/C(=C/c2ccc(N3CCOCC3)cc2)C1`, the outcome was inactive.

Turning to `CC(C)c1ccc(/C=C/C(=O)Nc2ccc(CN3CCOCC3)cc2)cc1`, the call was inactive. As to `CC/C(=C(\c1ccc(O)cc1)c1ccc(OCCN(C)C)cc1)c1ccccc1`, the outcome was inactive.

For the compound `O=C(NCCCN1CCCC1)c1ccc2c(c1)N(Cc1cccc(Cl)c1)C(=O)c1ccccc1S2=O` (stereo not given), the compound was classed as inactive.

Take `CCN1CCN(Cc2ccc(NC(=O)c3ccc(C)c(NC(=O)N4CCNC4=O)c3)cc2C(F)(F)F)CC1`: the compound was called inactive.

As to `Cn1c(=O)n(CCCOc2ccc(Br)cc2)c2ccccc21`, the outcome was inactive. In the case of `Cc1ccc2nc(N(CCCN(C)C)C(=O)CCc3ccccc3)sc2c1`, the compound was called inactive.

With `CCn1ncc(CN2CCC(C(=O)Nc3cccc(-c4cccc(F)c4)c3)CC2)c1C`, the compound was called inactive.

Turning to `Cc1cncn1CCc1nc2c3ccccc3nc(SCC(=O)Nc3cccc(Cl)c3)n2n1`, the result was inactive.

On to `CN1C2CCC1/C(=C\c1ccccc1)C(=O)/C2=C\c1ccccc1`, for which the outcome was inactive. `COc1ccc(C2c3ccc4ccccc4c3Oc3ncn(CCO)c(=N)c32)cc1OC` (stereo not given): the compound was called inactive. Regarding `CC1CCN(c2nc3ccc(C(=O)NCCCN4CCCCC4C)cc3s2)CC1` (stereo not given), the result was inactive. The result for `CC(C)(C)c1ccc(C(=O)O/N=C(\N)c2ccccc2)cc1` reads “inactive”.

With `COc1ccc(-c2nc(CN3CCC(C(=O)NC4CCN(Cc5ccccc5)CC4)CC3)c(C)o2)cc1OC`, the result was inactive.

Turning to `CCC1CCCCN1CCCNC(=O)c1ccc(/C=C2/Sc3ccccc3NC2=O)cc1` (stereo not given), the result was inactive.

`CC1CCN(CCc2nc3cc(NC(=O)COc4ccc(Cl)cc4)ccc3n2C)CC1`: the compound was classed as inactive.
